# Measured values as given in the supplement of paper PMC10338343.
# ± gives the standard deviation.
# System: MILI (PIWIL2) piRISC loaded with L1MC piRNA (26 nt)
# Assay: pre-steady-state target cleavage rate (min^-1); guide: L1MC piRNA 5'p-UAACUAAAUACUAUGCAAGCUGUAGG; MIWI and MILI are mouse PIWI proteins and EfPiwi is from a freshwater sponge; tags in brackets are library labels; higher = faster piRNA-guided slicing of the target
# Procedure, shortened: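 Using HEPES–potassium acetate buffer at 33 °C, 1 nM active affinity-purified piRISC with a single synthetic guide was mixed with 0.1 nM transcribed, DNA-blocked target RNA library for 0–8 or 0–960 min, with or without 500 nM GTSF1 partner protein. Uncleaved targets were sequenced and normalised to depth and to weakly complementary targets, and three trials were pooled with k3 capped at 0.0001 min^-1. A burst-and-steady-state fit gave the pre-steady-state cleavage rate.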
# [1] = auxiliary factor: 500 nM mouse GTSF1
# [2] = auxiliary factor: none (no GTSF1)
Sequence,pre-steady-state target cleavage rate [1],pre-steady-state target cleavage rate [2]
UCCUGGAACAGCUAGCAUAGAAUUUAGUUA,0.0486 ± 0.0073,
UCCUGGAUGUCCUUGUCAUAGUAUUUAGUUA,0.0189 ± 0.009,
UCCUGGAUGUCGAAGCAUAGUAUAAUGUUA,0.0052 ± 0.0029,
UCCUGGAUCAGCUUGCAUAGUAUUAAGAUA,0.0716 ± 0.025,
UCCUGCUACAGCUUCGAUAGUAUUUAGAAA,0.0541 ± 0.017,
UCCUCCUACAGCUACCAUAGUAUUUACAAA,0.0179 ± 0.008,
UCCUGGAUGUCGAACGUAUCUAUUUCAGUUA,< 0.0001,
UCCUGCUACAGCUUGCAUUCUAUUUACAAA,0.0141 ± 0.0062,
UCCUGGAUGAGCUUGGAUAGUAUUUUGUUA,0.141 ± 0.029,
UCCUGGAUGUCGAAGCAUAGUAUUAAGUUA,0.034 ± 0.0088,
UCCUGCUUCAGCUUGCAUAGUAUUUUCAAA,0.0882 ± 0.022,
UCCUGGAUCAGCAUGCAUAGAAUUUAGUUA,0.0386 ± 0.0077,
UCCUGGAUGUGCUUGCAUACUUUUUAGUUA,,0.0037 ± 0.0027
UCCUGGAUGUCCUACCAUAGUAUUUAGUUA,0.0632 ± 0.015,
UCCUGGAUCAGCUUGCAAAGAAUUUAGUUA,0.0118 ± 0.0054,
UCCUGGAUGUCCUUGCAUACUAAUUAGUUA,0.00561 ± 0.0042,

Sequence,pre-steady-state target cleavage rate [1],pre-steady-state target cleavage rate [2]
UCCUGGUACUCCUUGCAUAGUAUUUACAAA,0.0123 ± 0.006,
UCCUGGAUGUCGUUGCAUAGUAUUUAGGUA,0.0112 ± 0.0062,
UCCUGGAUGUCCUUGCAUAGUAUUAAGAUA,0.00928 ± 0.0043,
UCCUGGAUCAGCUUGCAUAGUAUUUUCUUA,0.0452 ± 0.013,
UCCUGGAUGUCCUUGCUAAGUAUUUAGUAA,0.0128 ± 0.006,
UCCUGGUACAGCUUGCAUAGUUUUAGUUA,0.00982 ± 0.0052,
UCCUGCUACAGCUUCGUUAGUAUUUAGUAA,0.154 ± 0.033,
UCCUGGAUGUCGAUGCAUAGUAUAAUGUUA,0.031 ± 0.012,
UCCUGGAUGAGCUUGCAUAGAAAUUAGUUA,0.0228 ± 0.0075,
UCCUGCUACAGCUUGCAUAGUUUUUUCAAA,0.0433 ± 0.014,
UCCUGGAUGAGCUUGCAUAGUAUUCUAGUUA,0.165 ± 0.029,
UCCUGGUACAGCUUGCAUACUUUUUAGUUA,,0.00598 ± 0.0037
UCCUGGUACAGCUUGCAUAGUUAAUAGAAA,0.00845 ± 0.0048,
UCCUGGAUGUCGAACGUAUGUUUUAGUUA,,< 0.0001
UCCUGCUACUCGUUGCAUAGUAUUUACAAA,0.0703 ± 0.016,
UCCUGGAUCAGCUUGCAUAGUUAUUAGUAA,0.00826 ± 0.0047,
